Experimental data reported in PubChem BioAssay (NCATS).
Where “and” joins values, the source holds several entries; their conditions need not be identical. Equal values may be shown once. Results filed as inconclusive are left out. Calls of active or inactive are those of the source. Calls come from the whole dose curve; as a rule, active = well fitted curve in the direction sought with a large enough effect; inconclusive = small, poorly fitted or top-dose-only effect, or another doubt; inactive = no such curve, though single readings can be large or run the other way.

Target: Hexokinase-4 (Homo sapiens) + Glucokinase regulatory protein (Homo sapiens) (UniProt P35557+Q14397)
Test: qHTS assay for inhibitors of recombinant human GCK-GKRP interaction: HTRF assay (AID 743207);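 note: 0% = DMSO with GCK present and -100% = DMSO wells lacking GCK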
Details: recombinant GCK-GKRP HTRF binding, 60 min; series mostly up to 57.5 µM; activity change, negative = inhibition: at the top concentration
Outline: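 HTRF read-out (ex 320 nm; 615/665 nm emission) after 60 min RT equilibration of 5 nM GST-GCK, 5 nM FLAG-GKRP, 2 uM S6P, compound and anti-FLAG/anti-GST detection antibodies; signal normalized between DMSO wells with and without GCK.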

Hexokinase-4 (Homo sapiens) + Glucokinase regulatory protein (Homo sapiens), sequence (P35557 whole entry, looked up): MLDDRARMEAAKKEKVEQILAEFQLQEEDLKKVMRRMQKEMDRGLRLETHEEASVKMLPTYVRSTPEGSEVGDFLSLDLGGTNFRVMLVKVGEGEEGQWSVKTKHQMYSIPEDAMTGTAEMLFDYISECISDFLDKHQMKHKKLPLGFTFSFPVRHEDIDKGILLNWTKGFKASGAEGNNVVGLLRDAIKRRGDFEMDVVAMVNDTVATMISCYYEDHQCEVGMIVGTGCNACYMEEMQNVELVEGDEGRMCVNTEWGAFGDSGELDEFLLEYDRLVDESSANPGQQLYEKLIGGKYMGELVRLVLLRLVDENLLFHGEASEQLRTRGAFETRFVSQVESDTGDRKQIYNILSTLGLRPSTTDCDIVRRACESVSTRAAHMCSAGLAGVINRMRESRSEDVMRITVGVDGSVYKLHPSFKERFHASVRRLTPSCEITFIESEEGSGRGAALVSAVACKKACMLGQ
Hexokinase-4 (Homo sapiens) + Glucokinase regulatory protein (Homo sapiens), sequence (Q14397 whole entry, looked up): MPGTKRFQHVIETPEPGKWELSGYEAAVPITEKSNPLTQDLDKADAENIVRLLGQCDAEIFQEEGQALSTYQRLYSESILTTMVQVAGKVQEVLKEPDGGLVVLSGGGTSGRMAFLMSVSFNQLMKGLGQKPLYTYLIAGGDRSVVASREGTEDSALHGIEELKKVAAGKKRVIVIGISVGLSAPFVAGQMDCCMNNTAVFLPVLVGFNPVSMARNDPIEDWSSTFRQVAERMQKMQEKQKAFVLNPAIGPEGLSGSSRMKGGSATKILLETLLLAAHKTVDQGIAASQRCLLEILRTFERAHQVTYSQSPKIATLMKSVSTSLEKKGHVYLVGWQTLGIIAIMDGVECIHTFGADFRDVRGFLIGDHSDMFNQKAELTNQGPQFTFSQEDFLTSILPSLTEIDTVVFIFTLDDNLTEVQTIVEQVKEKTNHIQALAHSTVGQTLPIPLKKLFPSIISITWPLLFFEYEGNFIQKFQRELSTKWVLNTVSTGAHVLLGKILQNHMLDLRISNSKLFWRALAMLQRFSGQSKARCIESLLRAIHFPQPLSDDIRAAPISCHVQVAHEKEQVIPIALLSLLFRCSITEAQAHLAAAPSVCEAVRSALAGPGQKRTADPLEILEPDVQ

Row | SMILES | activity change, negative = inhibition
1 | c1ccc2sc(C3(N4CCCCC4)CCCCC3)cc2c1 | 10.2% (inactive)
2 | COC(=O)[C@@H](N)CCCN=C(N)N[N+](=O)[O-] | 2.84% (inactive)
3 | c1ccc(C2(c3ccccc3)CC2C2=NCCN2)cc1 (stereo not drawn) | -2.97% (inactive)
4 | O=C1CCCN1CC#CCN1CCCC1 | -6.26% (inactive)
5 | CC1=NN=C(c2ccc(N)cc2)c2cc3c(cc2C1)OCO3 | -10.9% (inactive)
6 | c1ccc(CCCN2CCN(CCOC(c3ccccc3)c3ccccc3)CC2)cc1 | -6.79% (inactive)
7 | C[C@@H]1O[C@H](C[N+](C)(C)C)C[C@H]1O | 0.592% (inactive)
8 | S=C(NC1CCCCC1)N1CCC(c2cnc[nH]2)CC1 | -7.69% (inactive)
9 | NC(CP(=O)(O)O)C(=O)O (stereo not drawn) | 2.72% (inactive)
10 | Oc1ccc2c3c1O[C@H]1c4[nH]c5c(c4C[C@@]4(O)[C@@H](C2)N(CC2CC2)CC[C@]314)C[C@@]1(O)[C@H]2Cc3ccc(O)c4c3[C@@]1(CCN2CC1CC1)[C@H]5O4 | 2.52% (inactive)
11 | NCCc1c[nH]c2ccccc12 | -4.15% (inactive)
12 | COc1cc(C(O)CN)ccc1O (stereo not drawn) | 2.62% (inactive)
13 | C/C=C(/C)C(=O)O[C@H]1C(C)=C2[C@H]([C@@H]1OC(=O)CCCCCCC)[C@@](C)(OC(C)=O)C[C@H](OC(=O)CCC)[C@@]1(O)[C@H]2OC(=O)[C@@]1(C)O | -4.62% (inactive)
14 | NC1CC1c1ccccc1 (stereo not drawn) | 3.4% (inactive)
15 | CCCN1CCC[C@H](c2cccc(O)c2)C1 | -3.56% (inactive)
16 | NC(N)=NOCCC(N)C(=O)O (stereo not drawn) | -12.1% (inactive)
17 | COc1ccc2c(c[n+](C)c3c4cc5c(cc4ccc23)OCO5)c1OC | -1.17% (inactive)

Tested on: not listed separately
Test: qHTS Assay for Identifying Gametocytocidal Compounds (AID 743244); note: potency is the fitted concentration of half-maximal effect;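 for max response: % is set by controls: 0 for no effect and ±100 for the full control effect; actives lower the fluorescent signal which means gametocytes are killed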
Details: P. falciparum 3D7 stage III-V gametocytes, alamarBlue, 72 h; max response: active compounds read low
Outline: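 Stage III-V P. falciparum 3D7 gametocytes, 20,000 per well, were exposed to compounds for 72 h at 37C, 5% CO2. AlamarBlue was then added for 24 h and viability was read as fluorescence at Ex 525/Em 598 nm.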

Row | SMILES | max response | Potency
18 | NC(=O)CN1CC(O)CC1=O (stereo not drawn) | -2.78% (inactive) and 8.87% (inactive) | –
19 | C#CCOC(=O)C1=CCCN(C)C1 | 10.6% (inactive) | –
20 | CC(=O)NCCc1c[nH]c2ccccc12 | 17.3% (inactive) | –
21 | CCCCc1ccc(C(=O)O)nc1 | 4.22% (inactive) and 15% (inactive) | –
22 | CCCCCCCCCCCCCCCC[N+](C)(C)C | – | 10 µM (active)
23 | COCCn1c2c([n+](Cc3cnccn3)c1C)C(=O)c1ccccc1C2=O | – | 0.372 µM (active)
24 | CC(C)NC(C)Cc1ccc(I)cc1 (stereo not drawn) | 8.77% (inactive) | –
25 | CC[C@@H](C(N)=O)N1CCCC1=O | 27.6% (inactive) | –
26 | CC[C@@]1(O)C(=O)OCc2c1cc1n(c2=O)Cc2cc3ccccc3nc2-1 | -1.6% (inactive) | –
27 | O=C(O)CC[N+](=O)[O-] | 13% (inactive) | –
28 | CCCN(CCC)[C@@H]1CCc2ccc(O)cc2C1 | 10.7% (inactive) | –
29 | CN(C)[C@@H]1C(=O)C(C(N)=O)=C(O)[C@@]2(O)C(=O)C3=C(O)c4c(O)cccc4[C@@](C)(O)[C@H]3[C@H](O)[C@@H]12 | -4.72% (inactive) and -5.37% (inactive) | –
30 | C[C@@H](N)Cc1cnc[nH]1 | 1.66% (inactive) | –
31 | c1ccc2sc(C3(N4CCCCC4)CCCCC3)cc2c1 | 6.13% (inactive) | –
32 | c1ccc(C2(c3ccccc3)CC2C2=NCCN2)cc1 (stereo not drawn) | -4.94% (inactive) and 21.7% (inactive) | –
33 | O=C1CCCN1CC#CCN1CCCC1 | 30.9% (inactive) | –
34 | C[C@@H]1O[C@H](C[N+](C)(C)C)C[C@H]1O | 7.91% (inactive) | –
35 | S=C(NC1CCCCC1)N1CCC(c2cnc[nH]2)CC1 | 16.5% (inactive) | –
36 | NC(CP(=O)(O)O)C(=O)O (stereo not drawn) | 4% (inactive) | –
37 | NCCc1c[nH]c2ccccc12 | 11% (inactive) | –
38 | COc1cc(C(O)CN)ccc1O (stereo not drawn) | 2.34% (inactive) | –
39 | NC1CC1c1ccccc1 (stereo not drawn) | 14.3% (inactive) | –
40 | CCCN1CCC[C@H](c2cccc(O)c2)C1 | -8.29% (inactive) and 20.7% (inactive) | –
41 | Cc1nc2cnc3ccc(C#Cc4cccnc4)cc3c2n1-c1ccc(C(C)(C)C#N)cc1 | – | 5.9 µM (active)
42 | NC(N)=NOCCC(N)C(=O)O (stereo not drawn) | 10.4% (inactive) | –
43 | COc1ccc2c(c[n+](C)c3c4cc5c(cc4ccc23)OCO5)c1OC | – | 18.7 µM (active)
